Experimental data reported in PubChem BioAssay AID651662 (NMMLSC, 2012).
Calls of active or inactive are those of the source.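 The calls were made as follows: active = fitted concentration giving half the fluorescence drop below 100 µM; inactive = the rest.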

assay: compound effects, K562 without functional ABCB6 – cell-based, flow cytometry, PowderSet01 powders, counter-screen for ABCB6 inhibitor project, dose response (AID 651662); conditions: K562 empty-vector cells, 1 h; series mostly up to 100 µM

| Compound | outcome |
| --- | --- |
| CC(=O)Nc1ccc(NC(=O)c2nc(S(=O)(=O)Cc3ccccc3)ncc2Cl)cc1 | inactive |
| CCc1ccc(NC(=O)c2nc(S(=O)(=O)Cc3ccccc3)ncc2Cl)cc1 | inactive |
| CCOc1ccccc1NC(=O)c1nc(S(=O)(=O)Cc2cccc(C)c2)ncc1Cl | inactive |
| CC(=O)Nc1ccc(NC(=O)c2nc(S(=O)(=O)Cc3cccc(C)c3)ncc2Cl)cc1 | inactive |
